# ± gives the standard deviation.
# Tests used:
# Conditions in all cases: modulator concentration 10 µM
# [1] = tested on: RAW-Dual (murine macrophage reporter line); experiment: NF-kB reporter (SEAP) activity fold change vs agonist alone; higher = enhanced NF-kB activity
# Method in brief: (§1)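 Compound reached 10 μM final in each well by pin transfer, onto RAW-Dual murine macrophage reporter cells seeded at 50 000 per well in 384-well plates. After 1 hour at 37 °C, the cells were stimulated overnight with a PRR agonist. SEAP in the supernatant was read with QUANTI-Blue at 620 nm absorbance for NF-κB, and Lucia luciferase was read with QUANTI-Luc luminescence for IRF. Each signal was turned into fold change against the mean agonist-only control on the same plate, and two replicate plates were averaged with propagated errors.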
# [2] = tested on: RAW-Dual (murine macrophage reporter line); experiment: IRF reporter (Lucia luciferase) activity fold change vs agonist alone; higher = enhanced IRF activity
# Method in brief: as §1
# [3] = tested on: RAW-Dual (murine macrophage reporter line); experiment: viability score (confluency relative to resting cells, overnight) (fraction); higher = more viable, active = viable (0.7 or more)
# Method in brief: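 Two confluency masks, generated with IncuCyte software over all imaged wells, were applied to IncuCyte images of RAW-Dual macrophages. The cells, in 384-well plates, had been exposed overnight to 10 μM final compound. The viability score is confluency as a fraction of resting cells, and a compound met the cutoff only with both masks above 70% of resting cells.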
# [4] = agonist: CpG ODN 1826 0.5 ug/mL
smiles,measurement,setting,value
O=C(CCCc1ccccc1)NCC1(O)CCCC1,NF-kB reporter,[1]; [4],0.858 ± 0.079
same,NF-kB reporter,[1]; agonist: LPS 0.1 ug/mL,0.968 ± 0.078
same,NF-kB reporter,[1]; agonist: MPLA […],0.867 ± 0.049
same,IRF reporter,[2]; agonist: 3'3'-cGAMP 10 ug/mL,0.968 ± 0.05
same,IRF reporter,[2]; agonist: LPS 0.1 ug/mL,0.977 ± 0.061
same,IRF reporter,[2]; agonist: MPLA […],0.917 ± 0.23
same,viability score,[3],1.01 (active)
O=S(=O)(N=Cc1c(O)ccc2ccccc12)c1cccs1,NF-kB reporter,[1]; [4],1.05 ± 0.23
same,NF-kB reporter,[1]; agonist: LPS 0.1 ug/mL,1 ± 0.079
same,NF-kB reporter,[1]; agonist: MPLA […],0.876 ± 0.12
same,IRF reporter,[2]; agonist: 3'3'-cGAMP 10 ug/mL,0.74 ± 0.022
same,IRF reporter,[2]; agonist: LPS 0.1 ug/mL,0.988 ± 0.15
same,IRF reporter,[2]; agonist: MPLA […],0.992 ± 0.2
same,viability score,[3],0.999 (active)
Cc1cc(C(=O)N2CCC(Oc3cccc4cccnc34)CC2)n(C)n1,NF-kB reporter,[1]; [4],0.994 ± 0.3
same,NF-kB reporter,[1]; agonist: LPS 0.1 ug/mL,1.08 ± 0.054
same,NF-kB reporter,[1]; agonist: MPLA […],1.07 ± 0.081
same,IRF reporter,[2]; agonist: 3'3'-cGAMP 10 ug/mL,0.942 ± 0.035
same,IRF reporter,[2]; agonist: LPS 0.1 ug/mL,1.03 ± 0.11
same,IRF reporter,[2]; agonist: MPLA […],1.13 ± 0.18
same,viability score,[3],0.536 (inactive)
CCCOc1cccc(C(=O)Nc2scc(-c3ccccc3)c2C(=O)OC(C)C)c1,NF-kB reporter,[1]; [4],1.79 ± 0.35
same,NF-kB reporter,[1]; agonist: LPS 0.1 ug/mL,1.24 ± 0.16
same,NF-kB reporter,[1]; agonist: MPLA […],2.23 ± 0.46
same,IRF reporter,[2]; agonist: 3'3'-cGAMP 10 ug/mL,0.635 ± 0.056
same,IRF reporter,[2]; agonist: LPS 0.1 ug/mL,0.66 ± 0.22
same,IRF reporter,[2]; agonist: MPLA […],0.65 ± 0.041
same,viability score,[3],0.883 (active)
CC(=O)c1ccc(NC(=O)CSc2ccc(-c3ccc4c(c3)OCO4)nn2)cc1,NF-kB reporter,[1]; [4],0.846 ± 0.28
same,NF-kB reporter,[1]; agonist: LPS 0.1 ug/mL,1.04 ± 0.096
same,NF-kB reporter,[1]; agonist: MPLA […],0.981 ± 0.11
same,IRF reporter,[2]; agonist: 3'3'-cGAMP 10 ug/mL,0.955 ± 0.034
same,IRF reporter,[2]; agonist: LPS 0.1 ug/mL,1.02 ± 0.2
same,IRF reporter,[2]; agonist: MPLA […],1.03 ± 0.11
same,viability score,[3],0.99 (active)
Cc1cc(NC2CCCC2)nc2ccccc12,NF-kB reporter,[1]; [4],0.798 ± 0.21
same,NF-kB reporter,[1]; agonist: LPS 0.1 ug/mL,1.48 ± 0.12
same,NF-kB reporter,[1]; agonist: MPLA […],1.91 ± 0.27
same,IRF reporter,[2]; agonist: 3'3'-cGAMP 10 ug/mL,1.12 ± 0.068
same,IRF reporter,[2]; agonist: LPS 0.1 ug/mL,1.88 ± 0.28
same,IRF reporter,[2]; agonist: MPLA […],2.72 ± 0.43
same,viability score,[3],0.608 (inactive)
COc1ccc2cc1Oc1ccc(cc1)C[C@H]1c3c(cc4c(c3Oc3cc5c(cc3OC)CCN(C)[C@@H]5C2)OCO4)CCN1C,NF-kB reporter,[1]; [4],0.195 ± 0.011
same,NF-kB reporter,[1]; agonist: LPS 0.1 ug/mL,1.09 ± 0.091
same,NF-kB reporter,[1]; agonist: MPLA […],0.928 ± 0.059
same,IRF reporter,[2]; agonist: 3'3'-cGAMP 10 ug/mL,0.786 ± 0.045
same,IRF reporter,[2]; agonist: LPS 0.1 ug/mL,0.931 ± 0.099
same,IRF reporter,[2]; agonist: MPLA […],0.889 ± 0.12
same,viability score,[3],0.991 (active)
CCOc1ccc2nc(N(CCCN(C)C)C(=O)c3ccc(Br)s3)sc2c1.Cl,NF-kB reporter,[1]; [4],0.164 ± 0.014
same,NF-kB reporter,[1]; agonist: LPS 0.1 ug/mL,0.836 ± 0.076
same,NF-kB reporter,[1]; agonist: MPLA […],0.855 ± 0.13
same,IRF reporter,[2]; agonist: 3'3'-cGAMP 10 ug/mL,0.406 ± 0.1
same,IRF reporter,[2]; agonist: LPS 0.1 ug/mL,1.14 ± 0.071
same,IRF reporter,[2]; agonist: MPLA […],0.533 ± 0.083
same,viability score,[3],0.0434 (inactive)
Cc1ccc(C2(c3ccc(C)cc3)CC2C(=O)Nc2ccccc2)cc1 (stereo unspecified),NF-kB reporter,[1]; [4],0.728 ± 0.079
same,NF-kB reporter,[1]; agonist: LPS 0.1 ug/mL,0.905 ± 0.12
same,NF-kB reporter,[1]; agonist: MPLA […],1.51 ± 0.071
same,IRF reporter,[2]; agonist: 3'3'-cGAMP 10 ug/mL,0.541 ± 0.031
same,IRF reporter,[2]; agonist: LPS 0.1 ug/mL,0.835 ± 0.12
same,IRF reporter,[2]; agonist: MPLA […],0.654 ± 0.12
same,viability score,[3],0.992 (active)
NCCCC[C@H](N[C@@H](CCc1ccccc1)C(=O)O)C(=O)N1CCC[C@H]1C(=O)O,NF-kB reporter,[1]; [4],1.01 ± 0.076
same,NF-kB reporter,[1]; agonist: LPS 0.1 ug/mL,0.997 ± 0.097
same,NF-kB reporter,[1]; agonist: MPLA […],0.97 ± 0.033
same,IRF reporter,[2]; agonist: 3'3'-cGAMP 10 ug/mL,1.26 ± 0.25
same,IRF reporter,[2]; agonist: LPS 0.1 ug/mL,0.999 ± 0.049
same,IRF reporter,[2]; agonist: MPLA […],1.07 ± 0.17
same,viability score,[3],0.996 (active)
COC1(CNC(=O)C2CCN(S(C)(=O)=O)CC2)CCSC1 (stereo unspecified),NF-kB reporter,[1]; [4],0.879 ± 0.04
same,NF-kB reporter,[1]; agonist: LPS 0.1 ug/mL,0.875 ± 0.076
same,NF-kB reporter,[1]; agonist: MPLA […],1.07 ± 0.1
same,IRF reporter,[2]; agonist: 3'3'-cGAMP 10 ug/mL,0.946 ± 0.074
same,IRF reporter,[2]; agonist: LPS 0.1 ug/mL,1.08 ± 0.15
same,IRF reporter,[2]; agonist: MPLA […],1.22 ± 0.34
same,viability score,[3],0.97 (active)
O=c1cccnn1CC1CN(c2ncc(Br)cn2)C1,NF-kB reporter,[1]; [4],1.04 ± 0.32
same,NF-kB reporter,[1]; agonist: LPS 0.1 ug/mL,1.08 ± 0.072
same,NF-kB reporter,[1]; agonist: MPLA […],1.07 ± 0.096
same,IRF reporter,[2]; agonist: 3'3'-cGAMP 10 ug/mL,0.964 ± 0.044
same,IRF reporter,[2]; agonist: LPS 0.1 ug/mL,0.966 ± 0.17
same,IRF reporter,[2]; agonist: MPLA […],1.05 ± 0.23
same,viability score,[3],1 (active)
Cl.NC12CC3CC(CC(C3)C1)C2,NF-kB reporter,[1]; [4],1.44 ± 0.2
same,NF-kB reporter,[1]; agonist: LPS 0.1 ug/mL,1.21 ± 0.38
same,NF-kB reporter,[1]; agonist: MPLA […],1.04 ± 0.062
same,IRF reporter,[2]; agonist: 3'3'-cGAMP 10 ug/mL,0.909 ± 0.033
same,IRF reporter,[2]; agonist: LPS 0.1 ug/mL,1.44 ± 0.24
same,IRF reporter,[2]; agonist: MPLA […],1.12 ± 0.096
same,viability score,[3],0.983 (active)
